Common to all, as to experiment: PBM; 200 nM protein, PBS
Holding throughout (conditions): dsDNA, one strand shown

Assay [1] deals with T1, VENTX (Homo sapiens, UniProt O95231 78-163, R121Q).
T1 sequence: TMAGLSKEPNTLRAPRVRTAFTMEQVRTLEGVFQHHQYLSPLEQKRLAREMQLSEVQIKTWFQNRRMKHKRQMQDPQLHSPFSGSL

The target of assay [2] is T2, VENTX (Homo sapiens, UniProt O95231 78-163).
T2 sequence: T1 sequence with Q44R

Assay [3] has as its target T3, VENTX (Homo sapiens, UniProt O95231 78-163, Y115F).
T3 sequence: T1 sequence with Y38F, Q44R

Assay [4] has as its target HOXA4 (Homo sapiens, UniProt Q00056 201-287).
The target in assay [5] is PRRX1 (Homo sapiens, UniProt P54821 80-166, F113S).
The target of assay [6] is PRRX1 (Homo sapiens, UniProt P54821 80-166).
In assay [7] the target is HOXB9 (Homo sapiens, UniProt P17482 171-250, T197M).
Assay [8] addresses HOXC9 (Homo sapiens, UniProt P31274 178-260, K195R).
The target in assay [9] is HOXA7 (Homo sapiens, UniProt P31268 116-202).
In assay [10] the target is T4, PAX4 (Homo sapiens, UniProt O43316 9-242, R200K).
T4 sequence: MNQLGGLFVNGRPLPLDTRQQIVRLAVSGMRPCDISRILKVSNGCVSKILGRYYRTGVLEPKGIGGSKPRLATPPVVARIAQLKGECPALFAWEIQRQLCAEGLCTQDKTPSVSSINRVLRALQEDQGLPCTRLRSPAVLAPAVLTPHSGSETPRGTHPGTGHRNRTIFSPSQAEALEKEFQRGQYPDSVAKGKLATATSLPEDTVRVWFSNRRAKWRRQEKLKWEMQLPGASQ

For assay [11], the target named is T5, PAX4 (Homo sapiens, UniProt O43316 9-242).
T5 sequence: T4 sequence with K192R

Assay [12] has as its target HOXB6 (Homo sapiens, UniProt P17509 132-218, K202E).
Assay [13] addresses T6, PAX4 (Homo sapiens, UniProt O43316 9-242, R200Q).
T6 sequence: T4 sequence with K192Q

In assay [14] the target is T7, PAX4 (Homo sapiens, UniProt O43316 9-242, F177V).
T7 sequence: T4 sequence with F169V, K192R

The target in assay [15] is HOXC10 (Homo sapiens, UniProt Q9NYD6 254-340, K271E).
In assay [16] the target is T8, PAX4 (Homo sapiens, UniProt O43316 9-242, F177Y).
T8 sequence: T4 sequence with F169Y, K192R

For assay [17], the target named is HOXC9 (Homo sapiens, UniProt P31274 178-260, R222W).
Assay [18] has as its target HESX1 (Homo sapiens, UniProt Q9UBX0 95-180, F115L).
Assay [19] deals with T9, PAX4 (Homo sapiens, UniProt O43316 9-242, R227W).
T9 sequence: T4 sequence with K192R, R219W

Assay [20] addresses HOXA7 (Homo sapiens, UniProt P31268 116-202, W177C).
Assay [21] addresses HOXA4 (Homo sapiens, UniProt Q00056 201-287, W262F).
Assay [22] addresses HOXB6 (Homo sapiens, UniProt P17509 132-218).
Assay [23] concerns the target HOXC10 (Homo sapiens, UniProt Q9NYD6 254-340).
The target of assay [24] is ALX4 (Homo sapiens, UniProt Q9H161 200-286, Q225E).
For assay [25], the target named is HOXB9 (Homo sapiens, UniProt P17482 171-250).
Assay [26] deals with HOXC9 (Homo sapiens, UniProt P31274 178-260).
Assay [27] concerns the target HOXD13 (Homo sapiens, UniProt P35453 263-343, T313R).
The target in assay [28] is HOXC9 (Homo sapiens, UniProt P31274 178-260, R193K).
Assay [29] deals with HOXD13 (Homo sapiens, UniProt P35453 263-343).
In assay [30] the target is HOXD13 (Homo sapiens, UniProt P35453 263-343, T313A).
The target in assay [31] is HOXB9 (Homo sapiens, UniProt P17482 171-250, R186Q).
In assay [32] the target is HOXA4 (Homo sapiens, UniProt Q00056 201-287, W262R).
The target in assay [33] is HOXA2 (Homo sapiens, UniProt O43364 129-215, R185T).
In assay [34] the target is HOXA4 (Homo sapiens, UniProt Q00056 201-287, R217L).
For assay [35], the target named is PITX2 (Homo sapiens, UniProt Q99697 72-157).
For assay [36], the target named is HOXA2 (Homo sapiens, UniProt O43364 129-215, R185K).
Assay [37] concerns the target HOXA2 (Homo sapiens, UniProt O43364 129-215, Y150S).
Assay [38] has as its target HOXA2 (Homo sapiens, UniProt O43364 129-215).

Numbering of substitutions follows the chain as printed.

Chain of HOXC10 (Homo sapiens, UniProt Q9NYD6 254-340, K271E) (Q9NYD6 254-340 K271E): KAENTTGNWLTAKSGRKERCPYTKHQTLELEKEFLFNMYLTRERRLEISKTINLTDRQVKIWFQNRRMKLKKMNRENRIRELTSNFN
Chain of HOXC9 (Homo sapiens, UniProt P31274 178-260, R222W) (P31274 178-260 R222W): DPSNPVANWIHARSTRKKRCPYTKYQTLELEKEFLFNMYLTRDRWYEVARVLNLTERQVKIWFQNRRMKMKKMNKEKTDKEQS
Chain of HOXB9 (Homo sapiens, UniProt P17482 171-250, T197M) (P17482 171-250 T197M): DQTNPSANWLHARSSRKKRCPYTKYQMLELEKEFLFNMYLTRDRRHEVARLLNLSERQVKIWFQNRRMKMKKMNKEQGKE
Chain of HOXC9 (Homo sapiens, UniProt P31274 178-260, K195R) (P31274 178-260 K195R): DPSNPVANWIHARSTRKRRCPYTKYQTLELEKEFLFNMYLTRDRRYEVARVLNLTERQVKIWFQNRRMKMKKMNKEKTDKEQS
Chain of PRRX1 (Homo sapiens, UniProt P54821 80-166) (P54821 80-166): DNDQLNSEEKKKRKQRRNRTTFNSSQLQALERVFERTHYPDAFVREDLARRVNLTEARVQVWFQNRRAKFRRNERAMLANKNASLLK
Chain of HOXC10 (Homo sapiens, UniProt Q9NYD6 254-340) (Q9NYD6 254-340): as the sequence (Q9NYD6 254-340 K271E) above, with E18K counted along it
Chain of HOXC9 (Homo sapiens, UniProt P31274 178-260) (P31274 178-260): as the sequence (P31274 178-260 R222W) above, with W45R counted along it
Chain of HOXA4 (Homo sapiens, UniProt Q00056 201-287, W262F) (Q00056 201-287 W262F): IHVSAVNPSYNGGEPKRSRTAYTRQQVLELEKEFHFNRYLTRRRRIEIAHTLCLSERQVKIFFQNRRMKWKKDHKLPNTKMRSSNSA
Chain of PRRX1 (Homo sapiens, UniProt P54821 80-166, F113S) (P54821 80-166 F113S): as the sequence (P54821 80-166) above, with F34S counted along it
Chain of HOXA4 (Homo sapiens, UniProt Q00056 201-287) (Q00056 201-287): as the sequence (Q00056 201-287 W262F) above, with F62W counted along it
Chain of HOXC9 (Homo sapiens, UniProt P31274 178-260, R193K) (P31274 178-260 R193K): as the sequence (P31274 178-260 R222W) above, with R16K, W45R counted along it
Chain of HOXD13 (Homo sapiens, UniProt P35453 263-343, T313A) (P35453 263-343 T313A): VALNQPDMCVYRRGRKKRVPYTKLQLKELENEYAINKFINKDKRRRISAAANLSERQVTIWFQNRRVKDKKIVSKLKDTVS
Chain of HOXB9 (Homo sapiens, UniProt P17482 171-250, R186Q) (P17482 171-250 R186Q): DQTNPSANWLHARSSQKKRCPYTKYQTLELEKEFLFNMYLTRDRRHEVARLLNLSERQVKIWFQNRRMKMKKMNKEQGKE
Chain of HOXA4 (Homo sapiens, UniProt Q00056 201-287, W262R) (Q00056 201-287 W262R): as the sequence (Q00056 201-287 W262F) above, with F62R counted along it
Chain of HOXA2 (Homo sapiens, UniProt O43364 129-215, R185K) (O43364 129-215 R185K): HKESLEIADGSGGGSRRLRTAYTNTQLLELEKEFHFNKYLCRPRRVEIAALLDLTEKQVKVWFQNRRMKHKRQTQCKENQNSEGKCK
Chain of HOXA7 (Homo sapiens, UniProt P31268 116-202) (P31268 116-202): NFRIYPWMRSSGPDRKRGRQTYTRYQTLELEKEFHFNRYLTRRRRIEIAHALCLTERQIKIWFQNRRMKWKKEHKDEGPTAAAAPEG
Chain of HOXB6 (Homo sapiens, UniProt P17509 132-218) (P17509 132-218): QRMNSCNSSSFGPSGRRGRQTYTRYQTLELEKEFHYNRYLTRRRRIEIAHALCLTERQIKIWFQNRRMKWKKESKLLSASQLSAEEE
Chain of HOXA2 (Homo sapiens, UniProt O43364 129-215) (O43364 129-215): as the sequence (O43364 129-215 R185K) above, with K57R counted along it
Chain of HESX1 (Q9UBX0 95-180 F115L): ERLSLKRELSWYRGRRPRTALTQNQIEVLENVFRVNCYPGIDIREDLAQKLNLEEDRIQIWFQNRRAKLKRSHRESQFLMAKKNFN
Chain of HOXB9 (Homo sapiens, UniProt P17482 171-250) (P17482 171-250): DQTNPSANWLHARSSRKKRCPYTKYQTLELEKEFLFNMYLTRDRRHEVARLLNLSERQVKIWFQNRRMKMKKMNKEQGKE
Chain of HOXA4 (Homo sapiens, UniProt Q00056 201-287, R217L) (Q00056 201-287 R217L): as the sequence (Q00056 201-287 W262F) above, with R17L, F62W counted along it
Chain of HOXB6 (Homo sapiens, UniProt P17509 132-218, K202E) (P17509 132-218 K202E): as the sequence (P17509 132-218) above, with K71E counted along it
Chain of ALX4 (Q9H161 200-286 Q225E): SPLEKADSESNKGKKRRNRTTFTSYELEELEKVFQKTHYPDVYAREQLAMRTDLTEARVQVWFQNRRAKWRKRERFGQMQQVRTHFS
Chain of HOXA7 (Homo sapiens, UniProt P31268 116-202, W177C) (P31268 116-202 W177C): as the sequence (P31268 116-202) above, with W62C counted along it
Chain of HOXD13 (Homo sapiens, UniProt P35453 263-343, T313R) (P35453 263-343 T313R): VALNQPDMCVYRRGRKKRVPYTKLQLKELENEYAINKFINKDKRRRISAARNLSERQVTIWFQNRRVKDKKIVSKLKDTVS
Chain of HOXD13 (Homo sapiens, UniProt P35453 263-343) (P35453 263-343): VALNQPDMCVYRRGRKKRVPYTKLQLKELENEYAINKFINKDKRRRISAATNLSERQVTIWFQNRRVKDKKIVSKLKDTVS
Chain of HOXA2 (Homo sapiens, UniProt O43364 129-215, R185T) (O43364 129-215 R185T): as the sequence (O43364 129-215 R185K) above, with K57T counted along it
Chain of HOXA2 (Homo sapiens, UniProt O43364 129-215, Y150S) (O43364 129-215 Y150S): as the sequence (O43364 129-215 R185K) above, with Y22S, K57R counted along it

For GCCGGCAC, the binding signal in assay [1] is 7.98 upbm affinity estimate (log intensity, higher = more binding, comparable within an allelic series); in assay [2], 7.91 upbm affinity estimate (log intensity, higher = more binding, comparable within an allelic series); in [3] it was 7.98 upbm affinity estimate (log intensity, higher = more binding, comparable within an allelic series).

Regarding AGTTATCC, the binding signal is 9.65 upbm affinity estimate (log intensity, higher = more binding, comparable within an allelic series) in [1]; 10.1 upbm affinity estimate (log intensity, higher = more binding, comparable within an allelic series) in [2]; 11.1 upbm affinity estimate (log intensity, higher = more binding, comparable within an allelic series) in [4].

As for CCGATTAC, the binding signal is 10.3 upbm affinity estimate (log intensity, higher = more binding, comparable within an allelic series) in assay [1]; 9.76 upbm affinity estimate (log intensity, higher = more binding, comparable within an allelic series) in assay [5]; 10.4 upbm affinity estimate (log intensity, higher = more binding, comparable within an allelic series) in assay [3]; 11.8 upbm affinity estimate (log intensity, higher = more binding, comparable within an allelic series) in [6].

Regarding ATTATAAT, the binding signal in assay [7] is 10.2 upbm affinity estimate (log intensity, higher = more binding, comparable within an allelic series); in assay [8], 12.5 upbm affinity estimate (log intensity, higher = more binding, comparable within an allelic series); in [9] it was 11.3 upbm affinity estimate (log intensity, higher = more binding, comparable within an allelic series); in assay [10] it was 11.8 upbm affinity estimate (log intensity, higher = more binding, comparable within an allelic series); in [5] it was 11.3 upbm affinity estimate (log intensity, higher = more binding, comparable within an allelic series); in assay [11] it was 12.2 upbm affinity estimate (log intensity, higher = more binding, comparable within an allelic series). In addition, the binding signal in assay [12] is 10.1 upbm affinity estimate (log intensity, higher = more binding, comparable within an allelic series); in assay [13], 12 upbm affinity estimate (log intensity, higher = more binding, comparable within an allelic series); in assay [14] it was 10.8 upbm affinity estimate (log intensity, higher = more binding, comparable within an allelic series); in [15], 11.8 upbm affinity estimate (log intensity, higher = more binding, comparable within an allelic series); in assay [16] it was 11.1 upbm affinity estimate (log intensity, higher = more binding, comparable within an allelic series); in [17] it was 11.1 upbm affinity estimate (log intensity, higher = more binding, comparable within an allelic series). The binding signal is 7.83 upbm affinity estimate (log intensity, higher = more binding, comparable within an allelic series) in [18]; 11 upbm affinity estimate (log intensity, higher = more binding, comparable within an allelic series) in assay [19]; 8.94 upbm affinity estimate (log intensity, higher = more binding, comparable within an allelic series) in assay [20]; 11.4 upbm affinity estimate (log intensity, higher = more binding, comparable within an allelic series) in [21]; 13.3 upbm affinity estimate (log intensity, higher = more binding, comparable within an allelic series) in [6]; 11.8 upbm affinity estimate (log intensity, higher = more binding, comparable within an allelic series) in assay [22].

On to CAATAAAA, for which the binding signal in [7] was 10.1 upbm affinity estimate (log intensity, higher = more binding, comparable within an allelic series); in [8], 13.2 upbm affinity estimate (log intensity, higher = more binding, comparable within an allelic series); in [23] it was 12.9 upbm affinity estimate (log intensity, higher = more binding, comparable within an allelic series); in assay [24], 11.2 upbm affinity estimate (log intensity, higher = more binding, comparable within an allelic series); in [25] it was 12.7 upbm affinity estimate (log intensity, higher = more binding, comparable within an allelic series); in assay [26], 13.2 upbm affinity estimate (log intensity, higher = more binding, comparable within an allelic series). Besides, the binding signal in assay [27] is 11.2 upbm affinity estimate (log intensity, higher = more binding, comparable within an allelic series); in assay [28], 13.2 upbm affinity estimate (log intensity, higher = more binding, comparable within an allelic series); in [29] it was 12.5 upbm affinity estimate (log intensity, higher = more binding, comparable within an allelic series); in assay [15], 12.5 upbm affinity estimate (log intensity, higher = more binding, comparable within an allelic series); in [30], 12.3 upbm affinity estimate (log intensity, higher = more binding, comparable within an allelic series); in assay [31], 12.4 upbm affinity estimate (log intensity, higher = more binding, comparable within an allelic series). Besides, the binding signal in assay [17] was 11.7 upbm affinity estimate (log intensity, higher = more binding, comparable within an allelic series).

As to ATTAACGA, the binding signal is 10 upbm affinity estimate (log intensity, higher = more binding, comparable within an allelic series) in assay [7]; 10.6 upbm affinity estimate (log intensity, higher = more binding, comparable within an allelic series) in assay [32]; 12.6 upbm affinity estimate (log intensity, higher = more binding, comparable within an allelic series) in assay [8]; 12.2 upbm affinity estimate (log intensity, higher = more binding, comparable within an allelic series) in [23]; 11.5 upbm affinity estimate (log intensity, higher = more binding, comparable within an allelic series) in [3]; 12.4 upbm affinity estimate (log intensity, higher = more binding, comparable within an allelic series) in [33]. Moreover, the binding signal is 12 upbm affinity estimate (log intensity, higher = more binding, comparable within an allelic series) in assay [34]; 12.5 upbm affinity estimate (log intensity, higher = more binding, comparable within an allelic series) in assay [26]; 10.7 upbm affinity estimate (log intensity, higher = more binding, comparable within an allelic series) in [35]; 12.5 upbm affinity estimate (log intensity, higher = more binding, comparable within an allelic series) in assay [28]; 13.3 upbm affinity estimate (log intensity, higher = more binding, comparable within an allelic series) in [36]; 13.6 upbm affinity estimate (log intensity, higher = more binding, comparable within an allelic series) in assay [4]. Further, the binding signal is 12.1 upbm affinity estimate (log intensity, higher = more binding, comparable within an allelic series) in [15]; 10.9 upbm affinity estimate (log intensity, higher = more binding, comparable within an allelic series) in [17]; 10.9 upbm affinity estimate (log intensity, higher = more binding, comparable within an allelic series) in assay [37]; 11.4 upbm affinity estimate (log intensity, higher = more binding, comparable within an allelic series) in assay [21]; 12 upbm affinity estimate (log intensity, higher = more binding, comparable within an allelic series) in [38].

The values are drawn from paper PMC11006913.
